# An excerpt weighted towards active compounds, which were near 1.9% of everything screened.
# PABP polyA inh = PABP-poly(A) binding inhibition; P11940; PABP-poly(A) RNA binding, fluorescence polarization; inhibition, % at 35 µM; 290,000 compounds, 1% hits;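 further: calls also rest on retests at 20 µM and on dose response follow-up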
# PABP1 MLLE inh = inhibitors of microRNA-mediated deadenylation, human PABP1 MLLE binding | 360,000 compounds, 0.36% hits | inhibition, % at 20 µM | GST-MLLE / FITC-PAM2 fluorescence polarization; in the data active means inhibition above about 35%, passing the limit was not always enough
# eIF4H inh = inhibitors of RNA binding by human eIF4H; eIF4H fluorescence polarization binding assay; 290,000 compounds, 0.94% hits; inhibition, % at 35 µM; Q15056;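 further: calls also rest on retests at 20 µM and on dose response follow-up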
# GRK2 aptamer HTS = blocks RNA aptamer binding to human GRK2; inhibition of aptamer binding, % at 10 µM; P25098; 330,000 compounds, 0.59% hits; bead flow cytometry, FAM-aptamer displacement from GRK2;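 active means inhibition of aptamer binding above 40%, roughly 3 SD of noise, on plates passing a quality check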;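 further: median bead fluorescence of bound FAM aptamer so fluorescent compounds give negative values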
# PERK inhibitor = inhibitors of human PERK kinase; Q9NZJ5; CHO PERK-DD fusion, SEAP luminescence translation reporter; inhibition, % at 5.6 µM; 220,000 compounds, 0.17% hits; AID 1416;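 active means inhibition above the mean inhibition of all tested compounds plus 3 SD, set separately per screening campaign, cut at about 2.9% in these data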;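 further: PERK kinase domain activated by AP20187 dimerizer at 100 nM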
# Hits are given with their value; n = inactive; u = inconclusive; x = no result shown; + = active, no number. Unless noted, how the calls were made is not given here.
SMILES,PABP polyA inh,PABP1 MLLE inh,eIF4H inh,GRK2 aptamer HTS,PERK inhibitor
Cc1sc(N2CCN(S(=O)(=O)c3ccc4c(c3)NC(=O)CO4)CC2)nc1-c1ccccc1,n,n,n,n,x
Cc1cc(C)cc(C(=O)Nc2ccc(N3CCN(S(C)(=O)=O)CC3)cc2)c1,n,n,n,n,n
O=C(NCCc1ccccc1)c1cccc(NC(=O)C2CCCC2)c1,x,n,x,x,x
Cc1cnc(C(=O)NCc2ccc(Cl)cc2Cl)cn1,71.0,n,+,n,n
CC(=O)Nc1ccc(S(=O)(=O)NCCC(=O)NCc2ccco2)cc1,x,n,x,x,x
O=C(NNC(=O)c1ccccc1)C(=O)N1CCCCC1,n,n,n,n,3.1
CC(=O)c1ccc(NC(=O)CSc2ccsc2[N+](=O)[O-])cc1,+,n,n,x,n
COc1ccc(NC(=O)/C(C#N)=C\c2ccc(-c3cc(C(=O)O)ccc3C)o2)cc1,67.3,n,79.3,n,x
O=C(NCc1ccc(F)cc1)C(=O)NCC1OCCCN1S(=O)(=O)c1cccs1 (stereo not given),n,n,n,n,x
CCCCN(C(=S)NC(=O)c1ccccc1)c1c(N)n(Cc2ccccc2)c(=O)[nH]c1=O,n,37.4,n,n,n
COc1cc(S(=O)(=O)NCC(c2ccco2)N2CCCCC2)ccc1NC(C)=O (stereo not given),x,n,x,n,x
Cc1sc2nc(SCC(=O)NCc3ccco3)n(C)c(=O)c2c1C,n,n,n,n,n
COc1ccc(-c2cc3ccccc3n2CC(O)Cn2nc(C)cc2C)cc1 (stereo not given),107.2,n,77.7,n,n
Cc1c(NC(=O)c2cnc(Cl)c(Cl)c2)c(=O)n(-c2ccccc2)n1C,n,n,n,n,x
O=C(CSc1nnc(-c2ccccc2)n1-c1ccccc1)c1cccs1,n,n,n,n,n
CCNc1nc(SCC(N)=O)nc2sc3c(c12)CCN(C)C3,42,n,n,x,x
COc1ccc(CN=Cc2[nH]c3ccc(Br)c(Cl)c3c2O)cc1,n,n,n,n,n
O=C1N=c2ccccc2=C1c1c(O)n(-c2cccc(F)c2)[nH]c1=O,n,37.8,n,n,n
S=C1Cc2ccccc2N1,n,n,n,x,n
O=C(N/N=C/c1ccccn1)c1cccc([N+](=O)[O-])c1,n,n,n,n,n
COCc1cc(C)nc(N/N=C/c2ccc(-c3cc(C(=O)O)ccc3Cl)o2)c1C#N,n,x,n,n,n
O=C(CCCSc1ccccc1)Nc1nc(-c2ccco2)c(-c2ccco2)s1,n,n,96.2,n,n
O=C(Nc1ccc(F)cc1)Nc1ccc([N+](=O)[O-])cn1,75.0,n,3.0,n,n
O=C(CS(=O)(=O)c1ccccc1)N1CCc2ccccc21,n,n,n,n,n
Cc1cc(NCC2CCCO2)n2c(nc3ccccc32)c1C#N (stereo not given),96,n,61,n,n
SMILES,PABP polyA inh,PABP1 MLLE inh,eIF4H inh,GRK2 aptamer HTS,PERK inhibitor
COc1cc2[nH]c(=S)n(NC(=O)c3ccccc3)c(=O)c2cc1OC,n,36,n,n,n
CC(=O)c1c(C(C)=O)c(C)n(-c2cccc3cccnc23)c1C,3.8,n,n,n,n
CCN1CCN(c2cc(C)nc(-c3ccccc3O)n2)CC1,n,n,n,n,n
O=C(CCCN1C(=O)c2ccccc2C1=O)Nc1nnc(C2CC2)s1,59,n,+,n,n
O=C(CSc1nnc(Nc2ccccc2)s1)NCC1CCCO1 (stereo not given),x,n,x,n,x
Cc1nn(CC(=O)Nc2sc3c(c2C#N)CCC(C(C)(C)C)C3)c(C)c1[N+](=O)[O-] (stereo not given),n,n,n,n,3.0
Nc1ncnc(N2CCOCC2)c1N,+,n,87.3,n,n
Cc1ccc2c(c1)N(C(=O)CCC(=O)NCc1cccnc1)CC(C)O2 (stereo not given),n,n,n,n,x
Cc1ccc(NC(=O)c2ccc(NCCN)c([N+](=O)[O-])c2)cc1,n,n,n,n,n
CCCC(C(=O)O)N1C(=O)/C(=C2\C(=O)N(C)c3ccccc32)SC1=S (stereo not given),n,n,n,n,x
Cc1ccc(C(=O)N/C(=C\c2ccc(-c3ccccc3[N+](=O)[O-])o2)C(=O)NCCCN2CCOCC2)cc1,82,n,98,n,x
N#CC(C#N)=Cc1ccc(-c2ccc(S(=O)(=O)N=C(N)N)cc2)o1,n,n,n,100.0,n
CC1(C)N=C(SCC(=O)Nc2ccccc2)C(c2ccc(Cl)cc2)=N1,n,44,n,n,n
Cc1ccccc1N=C1NC(=O)/C(=C/c2cccn2-c2cccc(C(=O)O)c2)S1,n,x,98,x,n
Cc1cc(C)n2nc(C(=O)Nc3ccc4c(c3)CCC4)nc2n1,n,n,2.1,n,n
CC(C)c1cccc(OCCN2CCCC2)c1,n,n,n,n,x
Cc1ccc(C(=O)NC(=S)N(C)C2CCCCC2)cc1,n,n,n,n,x
O=C(CN1CCCCCC1)Nc1cc([N+](=O)[O-])ccc1Cl,n,n,n,n,x
CC(=O)c1cccc(-c2ccnc3c2CC(C(=O)NCC2CCOCC2)O3)c1 (stereo not given),x,n,x,x,x
NNC(=O)Cn1c(COc2ccc(Cl)cc2)nc2ccccc21,n,n,n,n,n
Cc1cccn2c(=O)c(/C=C(\C#N)S(=O)(=O)c3ccccc3)c(N3CCN(Cc4ccccc4)CC3)nc12,59.1,n,77.9,n,x
CC1=CC2(O)OCCN(CCO)C2=CC1=O (stereo not given),n,n,81.5,n,n
O=C(CCCN1C(=O)CCC1=O)Nc1ccc(Br)cc1F,n,n,n,n,n
Cc1ccc(SC2CC(=O)N(c3ccc4c(c3)OCCO4)C2=O)cc1 (stereo not given),n,42.5,n,n,n
COc1ccc(C2C3=C(CC(C)(C)CC3=O)Nc3c2c(=O)n(C)c(=O)n3C)cc1OC (stereo not given),n,n,+,n,n
COc1cccc(N2CCN(Cc3nc4scc(-c5ccccc5)c4c(=O)[nH]3)CC2)c1,69.8,n,78.6,n,n
Cc1cc(/C=c2/sc3nc4ccccc4n3c2=O)c(C)n1-c1ccccn1,n,n,n,n,n
Cc1cc(C(=O)OCC(=O)c2ccc(Br)s2)c(C)o1,87.4,x,70.0,n,n
CC(=O)c1ccc(NC(=O)CNc2cc(S(=O)(=O)N3CCOCC3)ccc2N2CCCC2)cc1,x,n,x,x,x
